{"source": "PubChem BioAssay (EPA / NIEHS)", "note": "Activity calls are given as the source filed them. How the source made its calls: active means hit-call score of the fitted dose curve at least 0.9, where 1 is the maximum; inactive means score below 0.9. *1 amine or outer side, *2 acyl side, *3 side chain or, on linkers, in order; H or OH if unused. Where a SMILES comes first, the peptide text is derived from it. Bridges are numbered along the chain shown (N, C = ends). Roman numbers before positions name the chains, in order. [ ]: non-standard residue; d: D form. Actinocin(9to1) = Cc1c2oc3c(C)ccc(C(=O)[*:1])c3nc-2c(C(=O)[*:2])c(N)c1=O; NMeV = CN[C@H](C(=O)O)C(C)C; Sar = CNCC(=O)O", "data": [{"system": "Brachyury (BRA) Protein Expression, Deisenroth Lab, TBXT (gene 6862)", "experiment": "CCTE_Deisenroth_DEVTOX-GLR_legacy_Bra: (Legacy) CCTE's DevTox GLR-Endo Assay Evaluation of Brachyury (BRA) Protein Expression, Deisenroth Lab (AID 2284329)", "protocol": "CCTE_Deisenroth_DEVTOX-GLR_legacy assay is a cell-based, multiplex-readout assay that uses RUES2-GLR, a human pluripotent cell line, with measurements taken at 48 hours after chemical dosing in a 384-well microplateCCTE_Deisenroth_DEVTOX-GLR_legacy_Bra is one of 4 assay components calculated from the CCTE_Deisenroth_DEVTOX-GLR_legacy assay that measures an increase in the percentage of cells in an […] state. It is designed to make measurements of inducible reporter a form of fluorescent protein induction as detected with optical fluorescence microscopy. Percentage Bra+ cells are determined by calculating the number of Bra+ cells divided by cell count. A cell is Bra+ if the cell Bra mean intensity is 5x BMAD above the pluripotent control median cell Bra mean. The assay endpoint was analyzed with bidirectional fitting with the 0.2% DMSO control median percent Bra in the DEVTOX-GLR assay subtracted.Data from the assay component CCTE_Deisenroth_DEVTOX-GLR_legacy_Bra was analyzed into 1 assay endpoint. This assay endpoint, CCTE_Deisenroth_DEVTOX-GLR_legacy_Bra, was analyzed in the positive analysis fitting direction relative to DMSO as the negative control and baseline activity. Using a type of inducible reporter, gain-of-signal activity can be used to understand changes in gene expression. Furthermore, this assay endpoint can be referred to as a secondary readout, because this assay has produced multiple assay endpoints where this one serves as a measure of mesoderm differentiation. To generalize the intended target to other relatable targets, this assay endpoint is annotated to the transcription factor intended target family, where the subfamily is T-box protein.\nAll assay protocols are aligned to the DevTox GLR-Endo assay workflow. Cells are seeded into 384-well microplates for 24 hours prior to initiating differentiation in defined media for a total duration of 48 hours. A total of two chemical exposures are administered in 24-hour intervals during the 48-hour differentiation period. At the assay termination point, cells are fixed and stained with a fluorescent dye demarcating the nucleus. High-content imaging is used to acquire brightfield and fluorescent channel images across 5 fields per well. Cell identification and mean biomarker fluorescence intensities are calculated with image analysis software to determine the total cell counts for viability assessment and the biomarker expression frequency for each lineage-dependent assay. A typical experimental design tests a 10-point concentration series (1 nM - 200 uM) for 28 compounds in single technical replicate. Assay plate controls include non-differentiated pluripotent cells (baseline control), lineage-specific differentiated cells (differentiation control), and DMSO solvent exposed differentiated cells (solvent control). Experiments typically comprise a minimum of four experimental replicates (n=4).", "values": [{"compound": "CN1CCN2c3ccccc3Cc3ccccc3C2C1", "note": "(centres undefined)", "AC50": "52.7 µM (active)"}, {"compound": "Cc1ccc(NC(=O)c2ccc(CN3CCN(C)CC3)cc2)cc1Nc1nccc(-c2cccnc2)n1", "AC50": "20.1 µM (active)"}, {"compound": "COc1cc2ncnc(Nc3ccc(F)c(Cl)c3)c2cc1OCCCN1CCOCC1", "AC50": "8.42 µM (active)"}, {"compound": "COc1cc2c(Nc3ccc(Br)cc3F)ncnc2cc1OCC1CCN(C)CC1", "AC50": "8.49 µM (active)"}, {"compound": "Cc1nc(Nc2ncc(C(=O)Nc3c(C)cccc3Cl)s2)cc(N2CCN(CCO)CC2)n1", "AC50": "3.19 µM (active)"}, {"compound": "CNC(=O)c1cc(Oc2ccc(NC(=O)Nc3ccc(Cl)c(C(F)(F)F)c3)cc2)ccn1", "AC50": "0.815 µM (active)"}, {"compound": "Nc1cccc2c1CN(C1CCC(=O)NC1=O)C2=O", "note": "(centres undefined)", "outcome": "inactive"}, {"compound": "CCN(CC)CCNC(=O)c1c(C)[nH]c(/C=C2\\C(=O)Nc3ccc(F)cc32)c1C", "AC50": "6.88 µM (active)"}, {"compound": "O=c1[nH]c(=O)n([C@H]2C[C@H](O)[C@@H](CO)O2)cc1Br", "AC50": "11.7 µM (active)"}, {"compound": "CCCCCN=C(N)N/N=C/c1c[nH]c2ccc(OC)cc12", "outcome": "inactive"}, {"compound": "O=C(c1ccc(F)cc1)C1CCN(CCn2c(=O)[nH]c3ccccc3c2=O)CC1", "outcome": "inactive"}, {"compound": "O=C1Cc2cc(CCN3CCN(c4nsc5ccccc45)CC3)c(Cl)cc2N1", "AC50": "3.94 µM (active)"}, {"compound": "Cc1c2oc3c(C)ccc(C(=O)N[C@@H]4C(=O)N[C@H](C(C)C)C(=O)N5CCC[C@H]5C(=O)N(C)CC(=O)N(C)[C@@H](C(C)C)C(=O)O[C@@H]4C)c3nc-2c(C(=O)N[C@@H]2C(=O)N[C@H](C(C)C)C(=O)N3CCC[C@H]3C(=O)N(C)CC(=O)N(C)[C@@H](C(C)C)C(=O)O[C@@H]2C)c(N)c1=O", "note": "(I: T[dV]P[Sar][NMeV] / II: T[dV]P[Sar][NMeV]; ester I:1-I:C, II:1-II:C; linker I:N-II:N via Actinocin(9to1))", "AC50": "0.00154 µM (active)"}, {"compound": "CC1=C(/C=C/C(C)=C/C=C/C(C)=C\\C(=O)O)C(C)(C)CCC1", "AC50": "100 µM (active)"}]}]}
